From PubChem BioAssay (NCI)
Values joined by “and” are separate entries in the source; they are usually repeats but may differ in a detail not shown here. Equal entries are not always repeated. Compounds without any hit were thinned out: in the full panel of roughly 83,000, 20% have a hit.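 48-hour exposure, single concentration, 96-well plates; percent growth endpoint where 0 means no net growth. Active: below 10.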 Active and inactive are the calls of the source.

system: MDA-MB-468 breast; test: NCI-60 one-dose screen, 48 h (100 = growth as untreated, 0 = no growth, -100 = all killed); settings: 10 µM unless noted

| Compound | growth |
| --- | --- |
| Oc1cc(O)c(Br)cc1Br | 101% (inactive) |
| O=C1CCC(C(=O)NN(c2ccccc2)c2ccccc2)N1 (centres undefined) | 94.5% (inactive) |
| Cc1cc(C)c(C#N)c(SCC(=O)c2sc3c(C#N)c(C)cc(C)[n+]3c2[O-])n1 | 4.32% (active) |
| C#Cc1nc(/C=C\CCCCCCC(=O)NO)cs1 | 23.1% (inactive) |
| COc1ccc2c(c1)c(-c1nonc1-c1cn(C)c3ccc(OC)cc13)cn2C | 29% (inactive) |
| C=C1CC2(OC1=O)C(=O)N(CCCCCCCN1C(=O)C3(CC(=C)C(=O)O3)c3ccccc31)c1ccccc12 (centres undefined) | -17% (active) |
| O=C(c1ccccc1)c1c(/C=C/c2ccc(Cl)cc2)nc2ccccc2c1/C=C/c1cccs1 | 94.3% (inactive) |
| O=C1C(Cl)=C(Nc2ccc3c(c2NC2=C(Cl)C(=O)c4ccccc4C2=O)C(=O)c2ccccc2C3=O)C(=O)c2ccccc21 | 5.98% (active) |
| O=C(N=Nc1c(O)[nH]c2ccc(Br)cc12)c1cc(-c2ccccc2)on1 | 109% (inactive) |
| CCCC(=O)CC(=O)c1ccccc1 | 97.5% (inactive) |
| O=C(Nc1ccc(Oc2cccc(F)c2)c(Cl)c1)c1cccnc1 | -9.22% (active) |
| CS(=O)(=O)Nc1cccc(-c2ccc3ncnc(Nc4ccc(F)c(Cl)c4)c3c2)c1 | -26% (active) |
| CCCCCCNC(=O)Oc1ccc(/C(=C(\C)c2ccccc2)c2ccc(OCCCN(C)C)cc2)cc1 | 95% (inactive) |
| CCOC(=O)CSc1c([N+](=O)[O-])ncn1C | 91.1% (inactive) |
| Fc1ccc(C2CC(c3cccc(Nc4ccncc4)c3)=NN2c2ccc(Cl)cc2)cc1 (centres undefined) | 63.6% (inactive) |
| CCN1C(=O)N(CC)C2C1NC(=S)N2/N=C/c1ccc(C(F)(F)F)cc1 (centres undefined) | 49.4% (inactive) |
| CC1(C)CC[C@]2(CN)CC[C@]3(C)C(=CC[C@@H]4[C@@]5(C)CCCNC(C)(C)[C@@H]5CC[C@]43C)[C@H]2C1 | 96.1% (inactive) |
| CC(C)(C)n1cc(-c2ccnc(NCCNS(=O)(=O)c3ccc(O)cc3)c2)c(-c2cccc(O)c2)n1 | 91.8% (inactive) |
| O=c1oc2ccc(Cl)cc2cc1-c1cs/c(=N/N=C\c2ccc(Cl)cc2)n1/N=C/c1ccc(Cl)cc1 | 114% (inactive) |
| CCCCC/C(C)=N\NC(N)=S | -6.78% (active) |

| Compound | growth |
| --- | --- |
| CCn1cc(-c2ccnc(NCCNS(=O)(=O)c3cccc4ccccc34)c2)c(-c2cccc(O)c2)n1 | 90.3% (inactive) |
| O=C(N/N=C/c1ccc(Oc2ccccc2)cc1)c1cnn2c1NC(c1ccccc1)C2 (centres undefined) | 30.2% (inactive) |
| OCCCc1ccccc1 | 104% (inactive) |
| CC1(C(N)=O)CCC(C(=O)O)C1(C)C (centres undefined) | 99.2% (inactive) |
| COc1ccc(C2CC(c3cccc(Nc4ccncc4)c3)=NN2c2ccc(Cl)cc2)cc1 (centres undefined) | 45.3% (inactive) |
| Cn1c(SCC(=O)c2cccs2)nc2ccccc2c1=O | 68.7% (inactive) |
| O=S(=O)(NCCCNc1nccc(-c2c(-c3ccc(F)c(O)c3)nc3sccn23)n1)c1ccc(Cl)cc1 | 82.8% (inactive) |
| O=C(NCOC(O)C(Cl)(Cl)Cl)NCOC(O)C(Cl)(Cl)Cl (centres undefined) | 106% (inactive) |
| CC(=O)OCC1O[C@@H](OC(C)=O)[C@@H](NC(=O)NS(=O)(=O)c2ccccc2)C(OC(C)=O)[C@@H]1OC(C)=O (some centres undefined) | 107% (inactive) |
| O=C(CSc1nc2sc3c(c2c(=O)n1-c1ccccc1)CCCCC3)N/N=C/c1cccc([N+](=O)[O-])c1 | 19.2% (inactive) |
| COc1cc2c(cc1-c1c(C)noc1C)ncc1nc(C3CC3)n([C@H](C)COC(F)F)c12 | 46% (inactive) |
| O=C(CNCCO)Nc1ccc2ncnc(Nc3ccc(OCc4cccc(F)c4)c(Cl)c3)c2c1 | -17.8% (active) |
| CN(C)CCCNc1c2ccccc2nc2c1oc1ccc(Cl)cc12 | 5.14% (active) |
| O=C(O)/C=C/C(=O)Nc1cccc(Cn2nnc3cc(Cl)c(Cl)cc32)c1 | 94.2% (inactive) |
| Oc1ccc2cc(Br)ccc2c1-c1c(O)ccc2cc(Br)ccc12 | 90.9% (inactive) |
| CCOC(=O)c1c(N)sc2cc(O)ccc12 | 131% (inactive) |
| CC[Si](CC)(CC)OC1[C@@H](O[Si](CC)(CC)CC)[C@@H](CNC(=O)NC)O[C@H]1n1cnc2c(NC(=O)Nc3ccccc3)ncnc21 (some centres undefined) | 97.5% (inactive) |
| CCCC(c1nnnn1C1CCCCC1)N1CCN(C(=O)c2ccco2)CC1 (centres undefined) | 15.2% (inactive) |
| CN1CCN(C2CCN(C(=O)Nc3cc(Oc4ccc(NC(=O)C5(C(=O)Nc6ccc(F)cc6)CC5)c(F)c4)ccn3)CC2)CC1 | -70.7% (active) and 96.6% (inactive) |
